{"source": "the supplement of paper PMC4466140", "assay_in_all_cases": "SPOT peptide array binding signal intensity (averaged, normalized) (arbitrary units (background-subtracted, floor 0; scale differs between SH3 domains)); higher = stronger binding of the SH3 domain to the peptide", "key": {"AgAbp1": {"target": "AgAbp1", "outline": "(§1)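 GST-fused SH3 domains from four yeast species were expressed in E. coli BL21(DE3), purified on glutathione Sepharose and incubated at 10 μg/ml overnight at 4°C in TBS-based blocking buffer on cellulose membranes carrying synthetic 15-mer peptides, with cysteines replaced by serines. Bound protein was detected with anti-GST antibody, an HRP anti-mouse secondary and luminol, then imaged and quantified with Genespotter. Binding signal is the normalized, background-subtracted spot intensity averaged over replicates, in arbitrary units that differ between domains.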"}, "AgBbc1": {"target": "AgBbc1", "outline": "as §1"}, "AgBem1-D1": {"target": "AgBem1-D1", "outline": "as §1"}, "AgBzz1-D1": {"target": "AgBzz1-D1", "outline": "as §1"}, "AgBzz1-D2": {"target": "AgBzz1-D2", "outline": "as §1"}, "AgCyk3": {"target": "AgCyk3", "outline": "as §1"}, "AgFus1": {"target": "AgFus1", "outline": "as §1"}, "AgHof1": {"target": "AgHof1", "outline": "as §1"}, "AgHse1": {"target": "AgHse1", "outline": "as §1"}, "AgLsb1": {"target": "AgLsb1", "outline": "as §1"}, "AgLsb4": {"target": "AgLsb4", "outline": "as §1"}, "AgMyo5": {"target": "AgMyo5", "outline": "as §1"}, "AgNbp2": {"target": "AgNbp2", "outline": "as §1"}, "AgRvs167": {"target": "AgRvs167", "outline": "as §1"}, "AgSho1": {"target": "AgSho1", "outline": "as §1"}, "AgSla1-D1-D2": {"target": "AgSla1-D1-D2", "outline": "as §1"}, "AgSla1-D3": {"target": "AgSla1-D3", "outline": "as §1"}, "CaAbp1-D1": {"target": "CaAbp1-D1", "outline": "as §1"}, "CaAbp1-D2": {"target": "CaAbp1-D2", "outline": "as §1"}, "CaBbc1": {"target": "CaBbc1", "outline": "as §1"}, "CaBem1-D1": {"target": "CaBem1-D1", "outline": "as §1"}, "CaBzz1-D1": {"target": "CaBzz1-D1", "outline": "as §1"}, "CaBzz1-D2": {"target": "CaBzz1-D2", "outline": "as §1"}, "CaCyk3": {"target": "CaCyk3", "outline": "as §1"}, "CaFus1": {"target": "CaFus1", "outline": "as §1"}, "CaHof1": {"target": "CaHof1", "outline": "as §1"}, "CaHse1": {"target": "CaHse1", "outline": "as §1"}, "CaLsb1": {"target": "CaLsb1", "outline": "as §1"}, "CaLsb4": {"target": "CaLsb4", "outline": "as §1"}, "CaMyo5": {"target": "CaMyo5", "outline": "as §1"}, "CaNbp2": {"target": "CaNbp2", "outline": "as §1"}, "CaRvs167": {"target": "CaRvs167", "outline": "as §1"}, "CaRvs167-3": {"target": "CaRvs167-3", "outline": "as §1"}, "CaSho1": {"target": "CaSho1", "outline": "as §1"}, "CaSla1-D1-D2": {"target": "CaSla1-D1-D2", "outline": "as §1"}, "CaSla1-D3": {"target": "CaSla1-D3", "outline": "as §1"}, "ScAbp1": {"target": "ScAbp1", "outline": "as §1"}, "ScBbc1": {"target": "ScBbc1", "outline": "as §1"}, "ScBem1-D1": {"target": "ScBem1-D1", "outline": "as §1"}, "ScBzz1-D1": {"target": "ScBzz1-D1", "outline": "as §1"}, "ScBzz1-D2": {"target": "ScBzz1-D2", "outline": "as §1"}, "ScCyk3": {"target": "ScCyk3", "outline": "as §1"}, "ScFus1": {"target": "ScFus1", "outline": "as §1"}, "ScHof1": {"target": "ScHof1", "outline": "as §1"}, "ScHse1": {"target": "ScHse1", "outline": "as §1"}, "ScLsb1": {"target": "ScLsb1", "outline": "as §1"}, "ScLsb2": {"target": "ScLsb2", "outline": "as §1"}, "ScLsb3": {"target": "ScLsb3", "outline": "as §1"}, "ScLsb4": {"target": "ScLsb4", "outline": "as §1"}, "ScMyo3": {"target": "ScMyo3", "outline": "as §1"}, "ScMyo5": {"target": "ScMyo5", "outline": "as §1"}, "ScNbp2": {"target": "ScNbp2", "outline": "as §1"}, "ScPex13": {"target": "ScPex13", "outline": "as §1"}, "ScRvs167": {"target": "ScRvs167", "outline": "as §1"}, "ScSho1": {"target": "ScSho1", "outline": "as §1"}, "ScSla1-D1-D2": {"target": "ScSla1-D1-D2", "outline": "as §1"}, "ScSla1-D3": {"target": "ScSla1-D3", "outline": "as §1"}, "SpAbp1-D1": {"target": "SpAbp1-D1", "outline": "as §1"}, "SpBbc1": {"target": "SpBbc1", "outline": "as §1"}, "SpBzz1-D1": {"target": "SpBzz1-D1", "outline": "as §1"}}, "data": [{"binder": "KRNRLKILLPFLEQS", "values": [{"measurement": "SPOT peptide array binding signal intensity", "setting": "AgAbp1", "value": 7}, {"measurement": "SPOT peptide array binding signal intensity", "setting": "AgBbc1", "value": 1.75}, {"measurement": "SPOT peptide array binding signal intensity", "setting": "AgBem1-D1", "value": 102}, {"measurement": "SPOT peptide array binding signal intensity", "setting": "AgBzz1-D1", "value": 9}, {"measurement": "SPOT peptide array binding signal intensity", "setting": "AgBzz1-D2", "value": 41}, {"measurement": "SPOT peptide array binding signal intensity", "setting": "AgCyk3", "value": 0.5}, {"measurement": "SPOT peptide array binding signal intensity", "setting": "AgFus1", "value": 1340}, {"measurement": "SPOT peptide array binding signal intensity", "setting": "AgHof1", "value": 30.5}, {"measurement": "SPOT peptide array binding signal intensity", "setting": "AgHse1", "value": 1380}, {"measurement": "SPOT peptide array binding signal intensity", "setting": "AgLsb1", "value": 3.5}, {"measurement": "SPOT peptide array binding signal intensity", "setting": "AgLsb4", "value": 126}, {"measurement": "SPOT peptide array binding signal intensity", "setting": "AgMyo5", "value": 0.5}, {"measurement": "SPOT peptide array binding signal intensity", "setting": "AgNbp2", "value": 102}, {"measurement": "SPOT peptide array binding signal intensity", "setting": "AgRvs167", "value": 2.33}, {"measurement": "SPOT peptide array binding signal intensity", "setting": "AgSho1", "value": 200}, {"measurement": "SPOT peptide array binding signal intensity", "setting": "AgSla1-D1-D2", "value": 49.5}, {"measurement": "SPOT peptide array binding signal intensity", "setting": "AgSla1-D3", "value": 12.5}, {"measurement": "SPOT peptide array binding signal intensity", "setting": "CaAbp1-D1", "value": 342}, {"measurement": "SPOT peptide array binding signal intensity", "setting": "CaAbp1-D2", "value": 154}, {"measurement": "SPOT peptide array binding signal intensity", "setting": "CaBbc1", "value": 27}, {"measurement": "SPOT peptide array binding signal intensity", "setting": "CaBem1-D1", "value": "≤ 0"}, {"measurement": "SPOT peptide array binding signal intensity", "setting": "CaBzz1-D1", "value": 5}, {"measurement": "SPOT peptide array binding signal intensity", "setting": "CaBzz1-D2", "value": 66.8}, {"measurement": "SPOT peptide array binding signal intensity", "setting": "CaCyk3", "value": 3}, {"measurement": "SPOT peptide array binding signal intensity", "setting": "CaFus1", "value": 4760}, {"measurement": "SPOT peptide array binding signal intensity", "setting": "CaHof1", "value": 0.5}, {"measurement": "SPOT peptide array binding signal intensity", "setting": "CaHse1", "value": 57.2}, {"measurement": "SPOT peptide array binding signal intensity", "setting": "CaLsb1", "value": 9.75}, {"measurement": "SPOT peptide array binding signal intensity", "setting": "CaLsb4", "value": 21}, {"measurement": "SPOT peptide array binding signal intensity", "setting": "CaMyo5", "value": 3}, {"measurement": "SPOT peptide array binding signal intensity", "setting": "CaNbp2", "value": 742}, {"measurement": "SPOT peptide array binding signal intensity", "setting": "CaRvs167", "value": 61.5}, {"measurement": "SPOT peptide array binding signal intensity", "setting": "CaRvs167-3", "value": 828}, {"measurement": "SPOT peptide array binding signal intensity", "setting": "CaSho1", "value": 1220}, {"measurement": "SPOT peptide array binding signal intensity", "setting": "CaSla1-D1-D2", "value": 5}, {"measurement": "SPOT peptide array binding signal intensity", "setting": "CaSla1-D3", "value": 136}, {"measurement": "SPOT peptide array binding signal intensity", "setting": "ScAbp1", "value": 54}, {"measurement": "SPOT peptide array binding signal intensity", "setting": "ScBbc1", "value": 2.5}, {"measurement": "SPOT peptide array binding signal intensity", "setting": "ScBem1-D1", "value": 74}, {"measurement": "SPOT peptide array binding signal intensity", "setting": "ScBzz1-D1", "value": 20.5}, {"measurement": "SPOT peptide array binding signal intensity", "setting": "ScBzz1-D2", "value": 53}, {"measurement": "SPOT peptide array binding signal intensity", "setting": "ScCyk3", "value": 102}, {"measurement": "SPOT peptide array binding signal intensity", "setting": "ScFus1", "value": 1980}, {"measurement": "SPOT peptide array binding signal intensity", "setting": "ScHof1", "value": 1.5}, {"measurement": "SPOT peptide array binding signal intensity", "setting": "ScHse1", "value": 2110}, {"measurement": "SPOT peptide array binding signal intensity", "setting": "ScLsb1", "value": 3}, {"measurement": "SPOT peptide array binding signal intensity", "setting": "ScLsb2", "value": 5}, {"measurement": "SPOT peptide array binding signal intensity", "setting": "ScLsb3", "value": 145}, {"measurement": "SPOT peptide array binding signal intensity", "setting": "ScLsb4", "value": 9.5}, {"measurement": "SPOT peptide array binding signal intensity", "setting": "ScMyo3", "value": 2.5}, {"measurement": "SPOT peptide array binding signal intensity", "setting": "ScMyo5", "value": 2.25}, {"measurement": "SPOT peptide array binding signal intensity", "setting": "ScNbp2", "value": 130}, {"measurement": "SPOT peptide array binding signal intensity", "setting": "ScPex13", "value": 0.25}, {"measurement": "SPOT peptide array binding signal intensity", "setting": "ScRvs167", "value": 18.2}, {"measurement": "SPOT peptide array binding signal intensity", "setting": "ScSho1", "value": 1290}, {"measurement": "SPOT peptide array binding signal intensity", "setting": "ScSla1-D1-D2", "value": 122}, {"measurement": "SPOT peptide array binding signal intensity", "setting": "ScSla1-D3", "value": 3.25}, {"measurement": "SPOT peptide array binding signal intensity", "setting": "SpAbp1-D1", "value": 114}, {"measurement": "SPOT peptide array binding signal intensity", "setting": "SpBbc1", "value": 1.5}, {"measurement": "SPOT peptide array binding signal intensity", "setting": "SpBzz1-D1", "value": 90}]}]}
